Experimental findings from PubChem BioAssay AID894 (National Center for Advancing Translational Sciences (NCATS), 2007) are described below.

Several values for one entry are separate records, joined by “and”; a condition that tells them apart may be missing. Identical values can stand only once. The whole screen tested about 150,000 compounds, of which about 6,500 (4.3%) were called active. Not shown: some 12% with an inconclusive outcome. The sample holds actives, similar compounds and a random draw of the others, so the mix is not that of the screen. Some compounds were tested as several samples or in several runs, with calls that do not always agree. Unmarked numbers belong to inactive results. Calls follow the shape of the dose curve; as a rule, active = well fitted inhibition curve with a large enough effect (not every such curve was filed as active); inconclusive = small, poorly fitted or top-dose-only effect, or another doubt; inactive = no such curve, though single readings can be large or run the other way.
% is scaled to controls: 0 for no effect and ±100 for the full control effect; potency is read from the fitted curve at half-maximal effect.

Chain of 15-hydroxyprostaglandin dehydrogenase [NAD(+)] (Homo sapiens) (P15428 whole entry, looked up): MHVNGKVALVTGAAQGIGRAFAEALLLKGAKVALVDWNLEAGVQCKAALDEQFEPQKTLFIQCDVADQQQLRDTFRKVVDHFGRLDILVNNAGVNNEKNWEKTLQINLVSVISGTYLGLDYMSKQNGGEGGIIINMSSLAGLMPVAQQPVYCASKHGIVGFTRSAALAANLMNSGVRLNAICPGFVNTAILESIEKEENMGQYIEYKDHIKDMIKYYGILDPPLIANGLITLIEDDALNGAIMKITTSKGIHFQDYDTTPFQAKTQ

This test has as its target 15-hydroxyprostaglandin dehydrogenase [NAD(+)] (Homo sapiens) (UniProt P15428). The experiment in a line: qHTS Assay for Inhibitors of HPGD (15-Hydroxyprostaglandin Dehydrogenase). As to conditions: purified HPGD, NADH fluorescence kinetic, PGE2 substrate; activity change, negative = inhibition: hits give low values. In short, it runs like this: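 20 nM HPGD preincubated 15 min at room temperature with compound in 50 mM Tris-HCl pH 8, 0.01% Tween 20. Started with 1 mM NAD+ and 30 uM prostaglandin E2; NADH fluorescence (360/450 nm) read 5 times over 30-s intervals, last minus first.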
For the compound `Cc1cccc(NC(=S)N(CCN(C)C)C(C)c2ccco2)c1` (centres undefined), the activity change, negative = inhibition was -15.4%. On to `CCN(CC)c1ccc(C(=O)N/N=C(\C)c2cccc(OC)c2)cc1`, for which the activity change, negative = inhibition is -8.48%. As for `CCNc1nc(NC(C)C)nc(N2CC(=O)N(CC(=O)OCC)C2=N)n1`, the activity change, negative = inhibition is -1.19%. On to `CCOCC(=O)Nc1cc(OC)c(Cl)cc1OC`, for which the activity change, negative = inhibition was -3.42%. Take `COc1ccc(-c2csc(NC(=O)COC(=O)c3ccc(Br)o3)n2)cc1`: the activity change, negative = inhibition is -1.93%. Take `CCS(=O)(=O)n1nc(-c2ccccc2)nc1SCc1ccccc1`: the Potency was 14.1 µM (active). `CC(=O)Nc1cccc(/C(C)=N/NC(=O)c2c(-c3ccccc3Cl)noc2C)c1`: the activity change, negative = inhibition was -6.16%. For `Cc1nn(-c2ccccc2)c(-n2cccc2)c1C(=O)O`, the activity change, negative = inhibition was -6.97%. Regarding `O=C(Nc1cccc([N+](=O)[O-])c1)c1ccc2c(c1)OCO2`, the activity change, negative = inhibition was -1.46%. As for `O=C(Nc1nc2cc3c(cc2s1)OCCO3)c1cccc(S(=O)(=O)N2CCOCC2)c1`, the activity change, negative = inhibition was -10.8%. For `Cn1cnc(C(F)(F)F)c1-c1ccc([N+](=O)[O-])cc1`, the activity change, negative = inhibition was -0.963%. With `O=C(c1ccc(CSc2ccccc2)cc1)N1CCCCCC1`, the Potency was 0.316 µM (active). For the compound `COc1ccc(OCc2cccc(C(=O)N3CCCC3)c2)cc1`, the activity change, negative = inhibition was -28.1%. With `CN(C)c1ccc(/C=N\S(=O)(=O)c2ccccc2)cc1`, the activity change, negative = inhibition was -10.7%.

`Cc1nnc(SCC(=O)Nn2cnnc2)s1`: the activity change, negative = inhibition is -0.465%. With `O=C(CCc1ccccc1)Nc1nn[nH]n1`, the activity change, negative = inhibition was -9.52%. Regarding `CCCCN(CC)C(=O)c1ccc2c(c1)OCO2`, the Potency was 12.6 µM (active). For `Cc1cc(SCC(=O)c2ccccc2)nc(SCC(=O)c2ccccc2)n1`, the Potency is 28.2 µM (active). Regarding `c1ccc(-c2noc(-c3cccs3)n2)nc1`, the activity change, negative = inhibition was -8.74%. For `CCSC(C)CC1C/C(=N/O)c2c(C)noc2C1` (centres undefined), the Potency was 25.1 µM (active).

Take `O=c1c(O)c(Br)ccc2c(Br)c(O)c(O)c(O)c12`: the Potency is 15.8 µM (active). As to `S=C(NCCCc1cnc[nH]1)NCCCN(Cc1ccc(Cl)c(Cl)c1)c1ccc(Br)cn1`, the activity change, negative = inhibition was -8.19%. As for `Cn1c(NC(=O)c2ccc3c(c2)OCO3)cc(=O)n(C)c1=O`, the activity change, negative = inhibition is -14.1%. Consider `Nc1ccc(-c2sc(N)nc2-c2ccccc2)cc1`, for which the activity change, negative = inhibition is -11%. Consider `COc1ccc(-n2c(C)csc2=S)cc1`, for which the activity change, negative = inhibition was -9.23%. On to `Cc1cc(C(F)(F)F)n2ncc(-c3ccccc3)c2n1`, for which the activity change, negative = inhibition was -0.556%. Turning to `CCCCC(CC(C)O)c1n[nH]c(=S)n1-c1ccccc1` (centres undefined), the activity change, negative = inhibition is -3.38%. `CN(CC(=O)Nc1ccc(S(=O)(=O)N2CCCC2)cc1)Cc1ccc(Cl)c(Cl)c1`: the activity change, negative = inhibition is -13.8%. Regarding `CC(=O)N1CCN(C(=O)c2cccc(S(=O)(=O)Nc3ccc(C)cc3)c2)CC1`, the activity change, negative = inhibition was 4.03%. Regarding `CCN(CC)C(=O)c1sc(NC(=O)c2ccco2)c(C#N)c1C`, the activity change, negative = inhibition was -18.8%. Consider `O=C(CSCc1ccc(Cl)cc1)N1CCN(Cc2ccc3c(c2)OCO3)CC1`, for which the activity change, negative = inhibition is -13.7%. Turning to `Cc1c(C(=O)NCC2CCCO2)sc2nc(-c3ccccc3)cn12` (centres undefined), the Potency was 28.2 µM (active).

In the case of `O=[n+]1c2c(n([O-])c3cc(Br)ccc31)CCC2`, the Potency was 11.2 µM (active). Still for that read-out and setting: as for `CCN(CC)S(=O)(=O)c1cccc(-c2n[nH]c(=S)n2/N=C/c2ccc(C(=O)OC)cc2)c1`, the figure is 6.31 µM (active). With `O=C(NCCOc1ccccc1Cl)C(=O)Nc1ccccc1`, the activity change, negative = inhibition is -2.3%. Turning to `O=C(CN1CCN(c2ccc(O)cc2)CC1)Nc1cc(S(=O)(=O)N2CCOCC2)ccc1Cl`, the activity change, negative = inhibition is -5.21%.

Turning to `Cc1cc(C)nc(SCc2ccccc2C#N)n1`, the activity change, negative = inhibition was -12.7%. The same measure, in the same setting: then `Cc1nc2ccccc2c2oc(C(=O)NCC3CCCO3)cc12` (centres undefined), with -26%. As to `CCOc1cc(-c2noc(CCC(=O)N3CCOCC3)n2)ccc1OC`, the activity change, negative = inhibition was -8.81%.

On to `COc1ccc(NS(=O)(=O)c2ccc(NC(=S)NC(=O)CC(C)C)cc2)cc1`, for which the activity change, negative = inhibition is -14.4%. Regarding `O=C1/C(=C/c2ccc3c(c2)OCO3)CCC/C1=C\c1ccc2c(c1)OCO2`, the activity change, negative = inhibition was -8.26%. As to `COc1cc2c(cc1OC)C(Nc1ccc(S(N)(=O)=O)cc1)=NC(C)(C)C2`, the activity change, negative = inhibition is -7.98%. Same read-out and setting: as for `Cc1ccc(-n2[nH]c(C)c(/C=N/NC(=O)c3cccc([N+](=O)[O-])c3)c2=O)cc1C`, the figure is -25.4%. For `COc1ccc(/C=N/OCC(=O)N(Cc2ccccc2)c2ccccc2C(=O)O)cc1`, the activity change, negative = inhibition was -8.65%.

As for `N=C1C(=O)OCC1c1ccccc1NC(=O)CN1CCCCC1` (centres undefined), the activity change, negative = inhibition is -11.6%. As to `CC1CCc2sc(C(=O)N/N=C/C3CCCCC3)cc2C1` (centres undefined), the activity change, negative = inhibition is -7.97%. On the same count and under the same terms, as for `Cc1ccc(NC(=O)CC2S/C(=N/N=C3\CCCc4ccccc43)NC2=O)cc1` (centres undefined), the figure is -13.9%; as for `Cc1ccc(CC2S/C(=C(/C#N)C(=O)N3CCOCC3)N(c3ccccc3)C2=O)cc1` (centres undefined), -13.9%. In the case of `O=C(/C=C/c1ccc([N+](=O)[O-])cc1)NCCSCc1ccco1`, the activity change, negative = inhibition is -22.9%. On the same count and under the same terms, as for `COc1cc(/C=C(/NC(=O)c2ccc(Cl)cc2Cl)C(=O)O)cc(OC)c1OC`, the figure is -5.89%; as for `COc1ccccc1C1SCCN1C(=O)c1ccc([N+](=O)[O-])cc1` (centres undefined), -2.04%. For `O=C(NCc1ccco1)C1(c2ccc(Cl)cc2)CCCC1`, the activity change, negative = inhibition is -8.03%.

Regarding `COC(=O)C1=C(C(=O)OC)[C@@H]2N(Cc3ccccc3)c3ccccc3[C@@]23C[C@@H](C(=O)OC)N(S(=O)(=O)c2ccc(C(F)(F)F)cc2)C3=N1`, the activity change, negative = inhibition is -11.4%. For the compound `Oc1c(Cl)cc(Cl)c(Cl)c1Cc1c(O)c(Cl)cc(Cl)c1Cl`, the Potency is 35.5 µM (active); the activity change, negative = inhibition was -15.8% and -6.53%. With `Cc1ccc(C(=O)N2CCN(C(=O)N3CCOCC3)CC2)cc1`, the activity change, negative = inhibition is 3.86%. Still for that read-out and setting: as for `Cc1sc2ncnc(Sc3nc4ccccc4s3)c2c1C`, the figure is -10.4%.

In the case of `CC(Sc1nnc2c(n1)C1CCC2(C)C1(C)C)C(=O)Nc1ccccc1` (centres undefined), the activity change, negative = inhibition was -10.3%. On the same count and under the same terms, as for `Cn1c(CO)cnc1SCc1ccccc1`, the figure is 1.72%; as for `COC(=O)C1(C(C)=O)CC2=CC[C@H]3C(=O)N(c4ccccc4)C(=O)[C@H]3[C@@H]2Cc2ccccc2[C@@H]1C[N+](=O)[O-]` (some centres undefined), -2.53% and -4.27%. In the case of `COc1ccc(NC(=O)CSc2nc(NS(=O)(=O)c3ccc(C)cc3)cc(=O)[nH]2)cc1`, the activity change, negative = inhibition is -10.9%.

Consider `CC(C)(C)c1ccc(C(=O)CSc2ncn[nH]2)cc1`, for which the Potency was 25.1 µM (active).

`Cc1ccccc1-n1nc(C)c2cc(C(=O)NC3CC3)sc21`: the Potency is 22.4 µM (active). For `COc1cc(Cl)c(S(=O)(=O)n2cnc(C)c2)cc1Cl`, the activity change, negative = inhibition is 0.989%. Consider `COc1ccc(OCC(=O)Nc2cc(C)c(Cl)cc2OC)c([N+](=O)[O-])c1`, for which the activity change, negative = inhibition was -1.27%. In the case of `Cc1ccc(S(=O)(=O)N(C)CC(=O)N2CCc3ccccc32)cc1`, the activity change, negative = inhibition is -3.12%. Consider `O=C(CCCOc1ccccc1)NCc1ccco1`, for which the Potency is 12.6 µM (active).

For the compound `O=C(Oc1ccccc1)c1ccc2nccnc2c1`, the activity change, negative = inhibition is -13%.

In the case of `COc1cc(/C=N/n2c(C)n[nH]c2=S)ccc1OCc1ccccc1`, the Potency was 5.62 µM (active). Take `CCCCC/C=C\C/C=C\C/C=C\CCCCC(=O)NCC(=O)O`: the activity change, negative = inhibition was -3.51%. On the same count and under the same terms, then `CC(=O)NC1C(Oc2ccc(C)cc2)OC2COC(c3ccco3)OC2C1O` (centres undefined), with 0.675%. For the compound `NC(=O)Nc1ccccc1C(=O)NCCc1ccccc1`, the activity change, negative = inhibition was -3.92%. For `O=C(N/N=C/c1ccc2c(c1)OCO2)c1ccc(Cn2cc([N+](=O)[O-])cn2)o1`, the activity change, negative = inhibition was -8.13%.

Turning to `CCOC(=O)c1[nH]c2c(c1-c1ccccc1)C(=O)CC(c1ccc(Cl)cc1)C2` (centres undefined), the activity change, negative = inhibition is -2.93%. On the same count and under the same terms, as for `Cc1cc(F)ccc1S(=O)(=O)N1CCCOC1CNC(=O)C(=O)NCCC1=CCCCC1` (centres undefined), the figure is -6.01%; as for `COC(=O)c1onc(-c2c(OC)cc(OC)cc2OC)c1C(=O)OC`, -3.93%. Consider `CCCCC1S/C(=N/N=C/c2cccs2)NC1=O` (centres undefined), for which the activity change, negative = inhibition was -7.59%.

`CC(=O)N/C(=C/c1ccc(OC(F)F)cc1)C(=O)O`: the activity change, negative = inhibition is -3.55%. On the same count and under the same terms, then `CCC(C)NC(=O)c1cc(Cl)ccc1OC` (centres undefined), with -11.4%.

Take `N#Cc1ccccc1Sc1ccccc1C(=O)OCC(=O)NC1CCCCC1`: the activity change, negative = inhibition is -19.1%. `O=C(NCc1ccco1)c1ccc(CS(=O)(=O)Cc2ccc(F)cc2)o1`: the activity change, negative = inhibition was 2.28%. Turning to `S=c1[nH]nc(SCc2ccccc2Cl)c2[nH]cnc12`, the Potency was 1.26 µM (active). Turning to `O=C(CSc1nc2c(cnn2-c2ccc(F)cc2)c(=O)[nH]1)N1CCCCCC1`, the Potency was 15.8 µM (active). With `Cn1c(=O)c2c(nc(Br)n2CCSc2nc3ccccc3o2)n(C)c1=O`, the Potency was 31.6 µM (active). As to `CC(C)CNC(=O)COC(=O)/C=C/c1ccccc1[N+](=O)[O-]`, the Potency is 28.2 µM (active). Consider `COC(=O)/C(=C1\Oc2ccc(C(C)(C)C)cc2S1)C(F)(F)F`, for which the activity change, negative = inhibition is -12.2%. `Cc1ccc(C(=O)CSc2nc3ccccc3c(=O)n2N)o1`: the Potency was 25.1 µM (active). As for `O=C(O)c1ccc2c(c1)C(=O)N(NC(=O)c1ccc(O)cc1)C2=O`, the activity change, negative = inhibition is -11%. The same measure, in the same setting: then `O=C(CCCCCNC(=O)c1ccccc1)N/N=C/c1ccccc1`, with -2.21%; and `COc1cc(OC)cc(C(=O)Nc2ccc(S(=O)(=O)Nc3cc(C)on3)cc2)c1`, with -20.6%.

In the case of `CCOc1ccc(C(=O)NC(C(=O)NCc2ccccn2)C(C)C)cc1` (centres undefined), the activity change, negative = inhibition was -8.11%. The same measure, in the same setting: as for `COC(=O)C(C(=O)OC)[C@@H](NC=O)c1ccccc1`, the figure is -1.83%; as for `Cc1ccc(-c2csc(-c3c[nH]c4ccccc34)n2)cc1`, -7.14%; as for `Nc1nc(CC(=O)CSc2ccc(Cl)cc2)nc(Nc2ccc(F)cc2)n1`, -7.75%.
